Legend:
Type in all cases: functional
[1] = biological target: Solute carrier family 2, facilitated glucose transporter member 1 (Homo sapiens) (UniProt P11166); test: ST_JUDE_LEISH: Cytotoxicity at 2uM final concentration against transgenic Leishmania Mexicana promastigotes LmGLUT1 that are glucose transport deficient and complemented with the human glucose transporter GLUT1. Activity is measured by DNA content using SYBR green in vitro
[2] = biological target: Hexose transporter 1 (Plasmodium falciparum) (UniProt O97467); test: ST_JUDE_LEISH: Cytotoxicity at 2uM final concentration against transgenic Leishmania Mexicana promastigotes LmPfHT that are glucose transport deficient and complemented with the Plasmodium falciparum hexose transporter. Activity is measured by DNA content using SYBR green in vitro
[3] = biological target: Glucose transporter (Leishmania mexicana) (UniProt O61059); test: ST_JUDE_LEISH: Cytotoxicity at 2uM final concentration against transgenic Leishmania Mexicana promastigotes LmGT2 that are glucose transport deficient and complemented with the L. Mexicana glucose transporter 2. Activity is measured by DNA content using SYBR green in vitro

Sequence of Solute carrier family 2, facilitated glucose transporter member 1 (Homo sapiens) (P11166 whole entry): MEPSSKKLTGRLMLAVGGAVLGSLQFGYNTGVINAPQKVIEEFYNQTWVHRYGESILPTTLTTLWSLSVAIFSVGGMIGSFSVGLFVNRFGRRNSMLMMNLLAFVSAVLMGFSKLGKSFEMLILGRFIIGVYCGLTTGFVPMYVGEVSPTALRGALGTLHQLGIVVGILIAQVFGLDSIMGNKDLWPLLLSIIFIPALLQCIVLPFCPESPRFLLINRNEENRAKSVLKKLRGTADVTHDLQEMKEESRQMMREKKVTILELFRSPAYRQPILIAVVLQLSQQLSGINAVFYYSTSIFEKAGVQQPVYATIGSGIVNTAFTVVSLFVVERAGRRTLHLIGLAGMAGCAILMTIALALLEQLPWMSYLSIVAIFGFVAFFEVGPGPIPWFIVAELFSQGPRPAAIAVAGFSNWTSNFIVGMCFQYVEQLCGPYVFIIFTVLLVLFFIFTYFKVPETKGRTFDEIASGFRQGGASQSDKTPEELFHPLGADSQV

SMILES | inhibition [1] [%] | inhibition [2] [%] | inhibition [3] [%]
O=C(/C=C/c1ccc(Cl)c(Cl)c1)NCCCCCN1CCC(C(=O)Nc2ccc(F)c(Cl)c2)CC1 | 4.66 | 1.87 | 1.53
CCCc1nc2c(N3CCCN(C(=O)NC4CCCCC4)CC3)cccc2n1Cc1ccccn1 | -2 | -1.61 | -1.29
COc1cc(C(=O)Nc2cccc(-c3nc4ccccc4[nH]3)c2)ccc1OC(C)=O | -0.73 | 2.19 | 0.31
CC(C)(C)c1ccc(CN2CCC(CNC(=O)c3cc(-c4ccccc4Cl)cs3)C2)cc1 (stereo not given) | 0.49 | 0.05 | 1.29
Cc1nn(-c2cccc(C(F)(F)F)c2)c2sc(C(=O)NC3CCN(C(C)C)CC3)cc12 | 1.73 | -1.04 | 1.61
CC1(C)CCC(C)(C)c2c1ccc(C1CCN(CCCCNC(=O)c3ccc(-c4ccc(C#N)cc4)cc3)CC1)c2OCC(N)=O | 3.73 | 4.26 | 4.33
O=c1cc(NCCCNCc2[nH]c3cc(Cl)cc(Cl)c3c2Cn2cccn2)[nH]c2ccccc12 | 0.47 | -1.31 | 1.93
C[C@@H](Nc1nc(NCc2ccccc2)c2sccc2n1)c1ccccc1 | 24 | 22.3 | 8.39
O=C(Nc1ccc(-c2cccc(-c3nc4cc(C(F)(F)F)ccc4[nH]3)c2)cc1)c1ccoc1 | 4.69 | 3.58 | 3.22
Cc1cccc2nc(-c3cccc(-c4ccc(NC(=O)COc5ccccc5C(N)=O)cc4)c3)[nH]c12 | 4.4 | 4.11 | 5.02
CCN(CC)CCCC(C)Nc1ccnc2ccc(OC)cc12 (stereo not given) | 8.15 | 8.91 | 8.52
Cc1cccc(C(=O)NCCCN2CCC(NC(=O)/C=C/c3ccc(Cl)c(Cl)c3)CC2)c1 | 1.05 | 0.15 | 2.02
COc1cccc(CNc2ncc(-c3ccsc3)c(-c3nccs3)n2)c1 | -0.5 | 0.89 | -0.73
O=C(NCCCCN1CCC(c2ccc3c(c2OCCO)CCCC3)CC1)c1sc(-c2ccc(C(F)(F)F)cc2)nc1CO | 3.31 | 2.17 | 3.21
Oc1ccc(CCCNc2nc(NCc3cccc4ccccc34)nc(NC3CCNCC3)n2)cc1 | -0.36 | 3.07 | 2
Cc1cc(O)c(-c2ccc(S(=O)(=O)c3ccc(Cl)cc3)cc2)c(C)n1 | 0.09 | 0.81 | 1.44
O=C1C(c2ccccc2)=C(Nc2ccc(Cl)cc2)c2ccccc21 | 1.6 | 1.45 | 2.61
C[C@@H](COc1ccccc1)NCC(O)c1ccc([N+](=O)[O-])c(OCc2ccccc2)c1 (stereo not given in full) | 0.54 | 0.96 | 0.1
Clc1ccc(Cl)c2[nH]c(CNCCCNc3nc4ccccc4[nH]3)cc12 | 0.92 | 2.67 | 1.29
Cc1cnc(NCC2CCCCC2)nc1N[C@@H](CC(C)C)C(=O)Nc1ccccc1 | 2.17 | 1.5 | 0.65
CCCCCN1CCCN(Cc2cccc(NC(=O)c3ccc(Cl)c(Cl)c3)c2)CC1 | -3.68 | 0.02 | 2.58
Oc1ccc(CCNc2nc(NCc3ccccc3-c3ccc(C(F)(F)F)cc3)nc(N3CCCNCC3)n2)cc1 | 4.27 | 2.99 | 2.83
Cn1nccc1C(=O)NCCNCc1ccc(-c2cccc(-c3nc4cc(C(F)(F)F)ccc4[nH]3)c2)cc1 | 0.63 | 1.93 | 2.51
O=C(O)CCc1ccc(-c2c[nH]c3ncc(-c4ccc5ncccc5c4)cc23)cc1 | 10.2 | 8.63 | 5.55

SMILES | inhibition [1] [%] | inhibition [2] [%] | inhibition [3] [%]
COc1cc2nccc(Nc3ccc(NC(=O)c4ccc(C)cc4)c(O)c3)c2cc1OC | 6.88 | 9.16 | 2.92
CC(=O)N(C)c1cccc(C(=O)Nc2ccc(-c3cccc(-c4nc5cccc(C)c5[nH]4)c3)cc2)c1 | 2.19 | 1.06 | -8.47
CC(C)CC1c2[nH]c3ccccc3c(=O)c2CN1C(=O)OC(C)(C)C (stereo not given) | 2.72 | 2.68 | 1.8
COCCn1c(SC(C)C(=O)Nc2cc(C(F)(F)F)ccc2Cl)nc2ccccc2c1=O (stereo not given) | 0.17 | -0.22 | -0.21
CC(C)Cn1cc(C2CCN(CCN3CCC(CNC(=O)c4ccc(NC(=O)c5ccc(Cl)cc5)cc4)CC3)CC2)c2ccccc21 | 7.85 | 7.36 | 4.99
CC(C)CNc1c2c(nc3cnn(-c4c5c(nc6cn[nH]c46)CCCC5)c13)CCCC2 | -3.17 | -1.12 | -2.14
Cc1cc(SC(C)(C)C)cc2c(Cl)c(C(N)=O)cnc12 | 89 | 93.7 | 85.8
O=C(Cc1cn(-c2ccccc2)nc1-c1ccc(Cl)cc1)Nc1nccs1 | 7.92 | 8.35 | 7.98
O=C(/C=C/c1ccc(Cl)c(Cl)c1)NCCCCCN1CCC(NC(=O)Nc2ccc(C(F)(F)F)cc2)CC1 | 8.19 | 8.67 | 8.81
Nc1cc(/C=C/c2ccc([N+](=O)[O-])o2)nc2ccccc12 | 104 | 104 | 101
O=c1ccc2ccc(F)c3c2n1CC3CN1CCC(NCc2cccc(-c3ccccc3F)c2)CC1 (stereo not given) | 19.1 | 22.3 | 11.4
O=C(Nc1ccc2c(c1)CCNCC2)Nc1ccc2ccccc2c1 | 11.1 | 8.46 | 9.36
Cc1ccc(/C=C/C(=O)NC2CCC(N3CCC(c4ccccc4C)CC3)CC2)cc1C (stereo not given) | 4.77 | 4.56 | 1.93
CCC(C)C(COC(=O)c1cc(OC)c(OC)c(OC)c1)N(C)CCN(C)C(COC(=O)c1cc(OC)c(OC)c(OC)c1)C(C)CC (stereo not given) | 1.76 | 1.28 | -0.47
Cc1ccc(-c2csc(C)n2)c(C)c1 | 1.21 | 2.19 | 2.4
CCCN(CCC)CC(O)COc1ccccc1C(=O)Nc1ccccc1 (stereo not given) | 1.49 | 1.09 | -5
Cc1ccc(C(c2nnnn2C2CCCC2)N(Cc2ccco2)Cc2ccccc2Cl)cc1 (stereo not given) | 9.7 | 9.7 | 8.53
O=C1COc2cc(Cl)c(CNC3CCN(CCc4ccnc5c(F)cc(F)cc45)CC3)nc2N1 | 2.1 | 2.94 | 1.57
Cc1cccc2nc(-c3cccc(-c4ccc(NC(=O)C(C)CN(C)C)cc4)c3)[nH]c12 (stereo not given) | -2.74 | 0.04 | -1.14
Cc1[nH]c(C)c(-c2ccc(OCCSc3ccncc3)cc2)c(=O)c1Br | 1.9 | -0.1 | 0.05
CNCCNCc1ccc(-c2ccc(-c3nc4cccc(C)c4[nH]3)s2)cc1 | 2.93 | 2.48 | 3.92
COC(=O)c1cccc(CNCc2cccc(-c3cccc(-c4nc5cc(F)ccc5[nH]4)c3)c2)c1 | 5.23 | 5.92 | 4.97
CCCC(=O)Nc1ccc(OCCN(Cc2ccccc2OC(F)(F)F)c2ccc(C(F)(F)F)c(C#N)c2)cc1 | 3.46 | 1.7 | 2.31
COc1cc(CCNC(=N)/C=C/c2ccc(Cl)cc2)ccc1Cl | 2.51 | 2.01 | -0.39

SMILES | inhibition [1] [%] | inhibition [2] [%] | inhibition [3] [%]
COc1cccc(CNC[C@@H](O)[C@H](Cc2ccccc2)NC(=O)c2cc(N3CCCC3=O)c3[nH]cc(C(C)C)c3c2)c1 | 1.26 | 2.02 | 2.36
O=C(Nc1cccc(C(F)(F)F)c1)Nc1ccc(Cl)c(C(F)(F)F)c1 | -1.34 | -2.17 | -0.99
c1ccc(Nc2nc(-c3ccccn3)cs2)nc1 | -0.62 | 0.38 | -2.43
Cc1cccc2nc(-c3ccc(-c4ccc(NC(=O)Nc5ccc(Cl)cc5)cc4)cc3)[nH]c12 | -1.7 | 1.17 | -1.04
O=S(=O)(Nc1ccc(CCN2CCCCC2CCN2CCCC2)cc1)c1cccc2cccnc12 (stereo not given) | 1.48 | 1.12 | 2.15
CN(C)CCN1CCN(Cc2cccc(-c3csc(-c4nc5ccccc5[nH]4)c3)c2)CC1 | 0.51 | 2.44 | 2.16
COc1cccc(CNC(=O)NC2CCN(c3ccnc(Nc4cc(OC)c(OC)c(OC)c4)n3)C2)c1 (stereo not given) | 2.39 | 1.6 | 2.88
COc1cc(-c2nc(-c3ccncc3)c(-c3ccc4c(c3)CCC4=NO)[nH]2)ccc1OCCN1CCN(C)CC1 | 6.6 | 6.49 | 5.31
CCCc1cc(=O)[nH]c(-n2nc(C)cc2NC(=O)CC(c2ccccc2)c2ccccc2)n1 | -2.15 | 1 | 2.15
CCCC1(NC[C@@H](O)[C@H](Cc2ccccc2)NC(=O)c2cc(NCC)cc(N3CCCCS3(=O)=O)c2)CC1 | 1.58 | 1.33 | -0.73
COc1ccc2ccccc2c1CNCCCCCCNCc1c(OC)ccc2ccccc12 | 1.14 | -0.97 | -3.28
CC1CN(c2cnn(Cc3cccc(NC(=O)Nc4ccc(F)cc4[N+](=O)[O-])c3)c(=O)c2Cl)CC(C)N1 (stereo not given) | -2.05 | 1.66 | -0.22
CC(C)CNCc1cccc(-c2cccc(CN(CCN(C)C)C(=O)NCCc3ccccc3)c2)c1 | -1.09 | -0.75 | -4.18
COc1ccccc1Cc1nc2ccccc2nc1SCC(=O)Nc1cccc(C(F)(F)F)c1 | 3.27 | 3.21 | 1.7
C=CCc1cccc(C)c1OCCCON1C(=N)N=C(N)NC1(C)C | 1.09 | 2.76 | 1.9
O=C(CCc1nc2c(cnn2-c2ccccc2)c(=O)[nH]1)NC1CCSc2ccccc21 (stereo not given) | 0.18 | 1.79 | -2.08
N#Cc1ccc(-c2ccc(OCC(O)CN3CCCN(C(=O)C(c4ccc5c(c4)OCO5)N4CCN(C/C=C/c5ccccc5)CC4)CC3)cc2)cc1 (stereo not given) | 4.32 | 2.9 | 2.95
O=C(NCCc1ccccc1)N(Cc1ccccc1-c1cccc(CNCCc2ccccc2)c1)C1CCN(Cc2ccccc2)CC1 | 2.61 | 1.06 | 5.48
Cn1c(N)c(N=O)c(=O)[nH]c1=O | 1.53 | 0.51 | 1.58
O=[N+]([O-])c1cccc(C=NNc2nc(=Nc3ccccc3)[nH]c(=Nc3ccccc3)[nH]2)c1 | 4.34 | 7.8 | -0.18
O=c1[nH]c2c(cc1CNC1CCCCC1)c(-c1ccc(F)cc1)nn2-c1ccccc1 | -1.4 | -1.47 | 0.4
COc1ccccc1N1CCN(CCCCNC(=O)c2ccc(NC(=O)c3ccc(C(F)(F)F)cc3)cc2)CC1 | -0.92 | -0.29 | -0.69
